Reference: PubChem BioAssay (NCI)
Compounds without any hit were thinned out: in the full panel of roughly 83,000, 20% have a hit.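 The test compound was applied at a single concentration to cells in 96-well plates for 48 hours, and percent growth was recorded.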 Unmarked numbers belong to inactive results. Activity calls are given as the source filed them. The calls were made as follows: active = growth percent below 10; inactive = the rest.

Columns and labels:
Test in all cases: NCI-60 one-dose screen, 48 h (100 = growth as untreated, 0 = no growth, -100 = all killed)
HCT-15 colon = details: 10 µM unless noted
HT29 colon = details: 10 µM unless noted
SNB-75 CNS = details: 10 µM unless noted
SNB-19 CNS = details: 10 µM unless noted
U251 CNS = details: 10 µM unless noted
PC-3 prostate = details: 10 µM unless noted
SK-MEL-5 melanoma = details: 10 µM unless noted
UACC-62 melanoma = details: 10 µM unless noted
LOX IMVI melanoma = details: 10 µM unless noted
SK-MEL-28 melanoma = details: 10 µM unless noted
SK-MEL-2 melanoma = details: 10 µM unless noted
EKVX NSCLC = details: 10 µM unless noted
SN12C renal = details: 10 µM unless noted
UO-31 renal = details: 10 µM unless noted
ACHN renal = details: 10 µM unless noted
CAKI-1 renal = details: 10 µM
A498 renal = details: 10 µM unless noted
CCRF-CEM leukemia = details: 10 µM unless noted
MOLT-4 leukemia = details: 10 µM unless noted

Row | Structure (SMILES) | growth (HCT-15 colon) | growth (HT29 colon) | growth (SNB-75 CNS) | growth (SNB-19 CNS) | growth (U251 CNS) | growth (PC-3 prostate) | growth (SK-MEL-5 melanoma) | growth (UACC-62 melanoma) | growth (LOX IMVI melanoma) | growth (SK-MEL-28 melanoma) | growth (SK-MEL-2 melanoma) | growth (EKVX NSCLC) | growth (SN12C renal) | growth (UO-31 renal) | growth (ACHN renal) | growth (CAKI-1 renal) | growth (A498 renal) | growth (CCRF-CEM leukemia) | growth (MOLT-4 leukemia)
1 | COC1=C(OC)C(=O)C=CC1=O | 108% | 95.4% | 110% | 108% | 107% | 92.7% | 111% | 94.1% | 100% | 120% | 112% | 121% | 103% | 89.1% | 103% | 115% | 120% | 46% | 
2 | O=C(Nc1ccc(-n2ccc3c(NC(=O)c4ccccc4)nccc32)cc1)c1ccc(Cl)c(C(F)(F)F)c1 | -32.9% (active) | -3.9% (active) | 60.3% | 44.6% | -51.6% (active) | 42% | 27.1% | 40.6% | -28.8% (active) | 54.6% | 53.4% | 72.8% | 47.9% | 36.6% | 37.1% | 26.3% | 63.6% | -9.57% (active) | 8.54% (active)
3 | O=C(NCCNc1nccc(-c2c(-c3cccc(O)c3)nc3sccn23)n1)c1cc(N2CCOCC2)cc(C(F)(F)F)c1 | 92% | 49.2% | 83.2% | 125% | 105% | 78.2% | 58.4% | 8.5% (active) | 52.3% | 44.4% | 64.5% | 88.6% | 89.8% | 87.5% | 79.4% | 82.5% | 92.8% | 52.9% | 68.6%
4 | O=S(=O)(Nc1cccc2cc(OS(=O)(=O)c3ccccc3)ccc12)c1ccccc1 | 34.4% | 19.2% | 49.6% | 78.2% | 48.5% | 59% | 53.4% | 61% | 55.4% | 66.4% | 66.9% | 64% | 70.1% | 59.7% | 85.1% | 71.4% | 48.6% | 61.9% | 43.3%
5 | O=C(Nc1ccc(-n2cc(-c3ccncc3)c(-c3ccc(O)c(Cl)c3)n2)cc1)c1cc(C(F)(F)F)cc(C(F)(F)F)c1 | 34.6% | 51.7% | 63.9% | 66.2% | 43.8% | 35.8% | 60% | 71.2% | 42.4% | 68.8% | 68.8% | 66.3% | 64.4% | 50.8% | 54.2% | 54.4% | 76.7% | 31.1% | 28.3%
6 | O=C(Nc1ccc(-n2cc(-c3ccncc3)c(-c3ccc(O)c(Cl)c3)n2)cc1)Nc1ccc(Cl)c(C(F)(F)F)c1 | 9.15% (active) | 47.9% | 28% | 27.7% | 5.79% (active) | 1.79% (active) | -73.6% (active) | 9.18% (active) | 16.6% | 20.1% | -42.2% (active) | 19.5% | 19.1% | 13.6% | 13.2% | -3.83% (active) | 63.5% | 7.92% (active) | 9.62% (active)
7 | COc1cc(C(=O)C[n+]2ccccc2)ccc1OC(C)=O | 103% | 108% | 87.6% | 98.6% | 98.9% | 89.9% | 98% | 97.1% | 101% | 107% | 102% | 100% | 98.1% | 104% | 105% | 99.3% | 78.9% | 95.9% | 98.2%
8 | O=C(Nc1ccc(-n2cc(-c3ccncc3)c(-c3ccc(O)c(Cl)c3)n2)cc1)Nc1cccc(Cl)c1Cl | 43.1% | 1.45% (active) | 72.5% | 71.9% | 39.7% | 29% | 31.2% | 89.5% | 52.8% | 60.3% | 66.8% | 44.9% | 83.1% | 57.2% | 47.8% | 67.3% | 68.7% | 38.2% | 39.1%
